Calls of active or inactive are those of the source.
Key:
[1] = biological target: Albumin (Bos taurus) (UniProt P02769); assay: compounds binding labelled BSA control protein – biochemical, small-molecule microarray, Alexa647 label, 635/667 nm fluorescence, artefact control for SMM control protein annotation, profiling panel (AID 1118); settings: BSA-A647 binding, fluorescence 635 nm, higher = more signal;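 further: score merges 667 nm emission intensity and signal-to-noise per printed compound spot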
Sequence of Albumin (Bos taurus) (P02769 whole entry, looked up): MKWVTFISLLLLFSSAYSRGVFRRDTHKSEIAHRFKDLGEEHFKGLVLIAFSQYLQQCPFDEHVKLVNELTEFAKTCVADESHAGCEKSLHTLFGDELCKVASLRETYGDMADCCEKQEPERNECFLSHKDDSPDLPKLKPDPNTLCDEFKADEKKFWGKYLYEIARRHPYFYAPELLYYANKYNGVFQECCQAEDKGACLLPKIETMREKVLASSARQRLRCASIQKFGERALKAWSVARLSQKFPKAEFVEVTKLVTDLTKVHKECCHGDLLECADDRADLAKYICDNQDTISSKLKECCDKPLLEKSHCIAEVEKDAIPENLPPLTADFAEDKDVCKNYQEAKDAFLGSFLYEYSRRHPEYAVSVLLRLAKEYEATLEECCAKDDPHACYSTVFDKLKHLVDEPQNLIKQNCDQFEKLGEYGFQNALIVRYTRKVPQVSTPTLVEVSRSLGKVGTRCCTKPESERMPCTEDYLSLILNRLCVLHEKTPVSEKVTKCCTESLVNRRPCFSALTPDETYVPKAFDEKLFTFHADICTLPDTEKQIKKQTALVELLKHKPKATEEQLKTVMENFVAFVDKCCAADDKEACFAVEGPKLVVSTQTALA

[2] = probe aXIP binding to arrayed compounds – biochemical, NeuroSMM set, 635/667 nm fluorescence, primary screen (AID 1119); settings: small-molecule microarray, higher = more signal, called active from +8 up or from −8 down;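 further: probe is the protein aXip251-270 applied at 1 µg/mL to compound-printed slides; binding of probe to printed compounds measured as 667 nm fluorescence plus signal to noise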
[3] = probe aNOTCH3 binding on compound microarray – biochemical, small-molecule microarray, 635/667 nm fluorescence, primary screen (AID 1120); settings: higher = more signal;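 further: probe is a biotin-tagged antibody raised against NOTCH3 rather than NOTCH3 protein; score merges spot fluorescence near 667 nm with spot signal to noise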
[4] = probe aNOTCH2 binding on compound microarray – biochemical, small-molecule microarray, 635/667 nm fluorescence, primary screen (AID 1121); settings: higher = more signal;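 further: score merges feature fluorescence read at 667 nm with its signal to noise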
[5] = biological target: Carbonic anhydrase 2 (Homo sapiens) (UniProt P00918); assay: compounds binding carbonic anhydrase 2 – biochemical, small-molecule microarray, Alexa647-labelled CAII, profiling panel (AID 1122); settings: CAII-A647 binding fluorescence, higher = more signal
[6] = COS7 lysate on small-molecule microarray, probe aHis, 635 nm (AID 1123); settings: COS7 cell lysate, fluorescence, higher = more signal;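 further: z-score combines 667nm fluorescence intensity with signal-to-noise per printed compound spot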
[7] = probe aLAP1 signal on lysate-treated microarray – cell lysate, small-molecule microarray, COS7 lysate, primary screen (AID 1124); settings: probe aLAP1, fluorescence, higher = more signal;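 further: lysate comes from COS7 cells expressing LAP1 and is applied at 0.3 µg/mL; score merges spot fluorescence near 667 nm with signal-to-noise over triplicate slides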
[8] = tested on: Sam68 (KHDRBS1); assay: compounds binding KHDRBS1 protein – biochemical, small-molecule microarray, 635 nm fluorescence, primary screen (AID 1125); settings: higher = more signal;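 further: score merges 667 nm channel intensity with signal to noise over triplicate slides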
[9] = tested on: Chordin-like protein 2 (CHRDL2); assay: compounds binding chordin-like 2 – biochemical, small-molecule microarray, 635 nm fluorescence, primary screen (AID 1126); settings: fluorescence 635 nm, higher = more signal;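 further: printed compound slides probed with Chrdl2 protein at 4 µg/mL for 1 h at 4 C; score merges 667 nm emission intensity with signal to noise over three replicate slides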
[10] = biological target: Concanavalin-A (Canavalia ensiformis) (UniProt P02866); assay: compounds binding concanavalin A lectin – biochemical, small-molecule microarray, Alexa647 label, 635 nm, artefact control for SMM control protein annotation, primary screen (AID 1127); settings: ConA-A647 binding fluorescence, higher = more signal;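 further: z combines 667 nm emission intensity with signal-to-noise across three replicate slides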
Sequence of Concanavalin-A (Canavalia ensiformis) (P02866 whole entry, looked up): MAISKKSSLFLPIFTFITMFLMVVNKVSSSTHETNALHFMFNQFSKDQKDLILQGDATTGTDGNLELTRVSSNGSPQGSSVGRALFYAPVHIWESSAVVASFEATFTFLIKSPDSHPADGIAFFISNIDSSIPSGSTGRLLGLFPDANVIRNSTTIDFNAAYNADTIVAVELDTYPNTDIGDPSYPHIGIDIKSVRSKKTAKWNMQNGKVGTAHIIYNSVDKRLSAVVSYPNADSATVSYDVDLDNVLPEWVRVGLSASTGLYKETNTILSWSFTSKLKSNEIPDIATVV

[11] = compounds binding Alexa647 anti-His antibody – biochemical, small-molecule microarray, 635 nm fluorescence, artefact control for SMM control protein annotation, primary screen (AID 1128); settings: higher = more signal;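 further: score merges feature fluorescence with signal-to-noise for each printed compound spot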
[12] = tested on: Human papillomavirus type 1a E7 protein (residues 1-88); assay: HPV1a E7 small-molecule binders, primary screen, biochemical, small-molecule microarray, residues 1-88, 635 nm (AID 1129); settings: small-molecule microarray binding, fluorescence 635 nm; higher = more signal
[13] = biological target: Focal adhesion kinase 1 (Homo sapiens) (UniProt Q05397); assay: PTK2 protein binding on printed compound slides – biochemical, small-molecule microarray, 635/667 nm fluorescence, BSA, DTT, primary screen (AID 1130); settings: 635 nm fluorescence, higher = more signal;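 further: composite of spot emission at 667 nm and signal to noise over triplicate slides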
Sequence of Focal adhesion kinase 1 (Homo sapiens) (Q05397 whole entry, looked up): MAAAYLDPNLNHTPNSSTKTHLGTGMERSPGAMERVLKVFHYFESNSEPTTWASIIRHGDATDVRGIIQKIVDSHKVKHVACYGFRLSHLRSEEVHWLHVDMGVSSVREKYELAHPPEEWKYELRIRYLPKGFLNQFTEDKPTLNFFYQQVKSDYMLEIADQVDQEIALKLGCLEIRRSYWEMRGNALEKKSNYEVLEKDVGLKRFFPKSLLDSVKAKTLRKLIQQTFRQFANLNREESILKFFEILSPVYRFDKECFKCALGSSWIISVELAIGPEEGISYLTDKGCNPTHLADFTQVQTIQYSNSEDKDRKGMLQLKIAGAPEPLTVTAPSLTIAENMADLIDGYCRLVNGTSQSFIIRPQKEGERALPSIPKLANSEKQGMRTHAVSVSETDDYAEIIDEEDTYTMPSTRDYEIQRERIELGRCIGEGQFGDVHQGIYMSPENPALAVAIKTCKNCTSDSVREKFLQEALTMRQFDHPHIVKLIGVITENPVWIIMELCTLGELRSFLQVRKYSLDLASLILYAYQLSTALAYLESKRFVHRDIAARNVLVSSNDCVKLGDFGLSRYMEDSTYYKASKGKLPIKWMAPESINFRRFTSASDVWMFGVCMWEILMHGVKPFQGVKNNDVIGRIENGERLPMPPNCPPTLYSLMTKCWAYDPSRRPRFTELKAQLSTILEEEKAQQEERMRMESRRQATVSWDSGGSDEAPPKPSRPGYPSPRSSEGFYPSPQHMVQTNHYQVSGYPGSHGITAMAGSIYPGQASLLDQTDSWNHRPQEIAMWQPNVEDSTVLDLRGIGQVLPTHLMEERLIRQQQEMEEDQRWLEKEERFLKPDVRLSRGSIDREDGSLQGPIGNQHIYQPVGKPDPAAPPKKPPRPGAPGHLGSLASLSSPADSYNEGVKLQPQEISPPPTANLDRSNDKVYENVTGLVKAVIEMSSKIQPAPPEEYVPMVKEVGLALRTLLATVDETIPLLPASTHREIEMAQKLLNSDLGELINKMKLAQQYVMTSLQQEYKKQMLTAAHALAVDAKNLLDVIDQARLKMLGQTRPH

[14] = tested on: Fibrinogen (Alexa647-labelled); assay: Alexa647-fibrinogen binding to printed small molecules – biochemical, small-molecule microarray, 635/667 nm fluorescence, artefact control for SMM control-protein annotation, profiling panel (AID 1131); settings: fibrinogen-A647 binding fluorescence, higher = more signal;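 further: z-score merges 667 nm fluorescence with per-spot signal-to-noise over triplicate slides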
[15] = biological target: Follistatin (Homo sapiens) (UniProt P19883); assay: FST protein binding to printed compounds – biochemical, small-molecule microarray, 635/667 nm fluorescence, primary screen (AID 1132); settings: 635 nm fluorescence, higher = more signal
Sequence of Follistatin (Homo sapiens) (P19883 whole entry, looked up): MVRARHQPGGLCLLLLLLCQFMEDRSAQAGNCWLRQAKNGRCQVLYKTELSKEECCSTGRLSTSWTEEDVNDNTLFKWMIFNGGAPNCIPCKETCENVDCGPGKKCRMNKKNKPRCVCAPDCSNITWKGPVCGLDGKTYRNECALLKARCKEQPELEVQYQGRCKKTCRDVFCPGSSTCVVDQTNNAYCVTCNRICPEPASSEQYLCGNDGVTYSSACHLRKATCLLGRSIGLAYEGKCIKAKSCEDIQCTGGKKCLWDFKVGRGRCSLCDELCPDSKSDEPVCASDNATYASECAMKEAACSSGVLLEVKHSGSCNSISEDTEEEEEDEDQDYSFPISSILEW

[16] = biological target: Fibroblast growth factor 2 (Homo sapiens) (UniProt P09038); assay: basic fibroblast growth factor binding to printed compounds – biochemical, small-molecule microarray, 635/667 nm fluorescence, primary screen (AID 1133); settings: FGF2, fluorescence 635/667, higher = more signal
Sequence of Fibroblast growth factor 2 (Homo sapiens) (P09038 whole entry, looked up): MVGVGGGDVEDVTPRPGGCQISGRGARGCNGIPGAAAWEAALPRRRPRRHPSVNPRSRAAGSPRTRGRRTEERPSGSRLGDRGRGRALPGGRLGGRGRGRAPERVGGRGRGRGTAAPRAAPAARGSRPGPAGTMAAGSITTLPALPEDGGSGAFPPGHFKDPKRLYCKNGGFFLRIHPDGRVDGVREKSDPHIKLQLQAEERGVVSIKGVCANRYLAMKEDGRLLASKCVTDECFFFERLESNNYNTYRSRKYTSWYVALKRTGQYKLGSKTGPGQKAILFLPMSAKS

[17] = JC-1 mitochondrial potential readout, lung cancer cells – cell-based, A549, JC-1 fluorescence, basal, 24 h, 100 nL, profiling panel (AID 1138); settings: higher = more signal;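 further: A549 lung adenocarcinoma cells under basal conditions with no added stimulus; test concentration not given here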
[18] = tested on: Lefty1; assay: Lefty1 protein binding to printed compounds – biochemical, small-molecule microarray, 635/667 nm fluorescence, primary screen (AID 1139); settings: fluorescence 635/667, higher = more signal
[19] = tested on: wheat germ agglutinin (Triticum aestivum), Alexa647-labelled; assay: Alexa647-WGA lectin binding to printed small molecules – biochemical, small-molecule microarray, 635/667 nm fluorescence, artefact control for SMM control-protein annotation, profiling panel (AID 1140); settings: WGA-A647 binding, 635 nm fluorescence, higher = more signal;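 further: score merges 667 nm feature emission with signal to noise over triplicate slides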
[20] = biological target: Luciferin 4-monooxygenase (Photinus pyralis) (UniProt P08659); assay: inhibition of purified Photinus pyralis luciferase – biochemical, luminescence, purified enzyme, 2006 set, primary screen (AID 1141); settings: purified firefly luciferase, SteadyGlo luminescence, 30 min; higher = more signal, called active from +8 up or from −8 down;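 further: cell-free assay with purified firefly luciferase at 100 ng per well in PBS; test concentration not given here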
Sequence of Luciferin 4-monooxygenase (Photinus pyralis) (P08659 whole entry, looked up): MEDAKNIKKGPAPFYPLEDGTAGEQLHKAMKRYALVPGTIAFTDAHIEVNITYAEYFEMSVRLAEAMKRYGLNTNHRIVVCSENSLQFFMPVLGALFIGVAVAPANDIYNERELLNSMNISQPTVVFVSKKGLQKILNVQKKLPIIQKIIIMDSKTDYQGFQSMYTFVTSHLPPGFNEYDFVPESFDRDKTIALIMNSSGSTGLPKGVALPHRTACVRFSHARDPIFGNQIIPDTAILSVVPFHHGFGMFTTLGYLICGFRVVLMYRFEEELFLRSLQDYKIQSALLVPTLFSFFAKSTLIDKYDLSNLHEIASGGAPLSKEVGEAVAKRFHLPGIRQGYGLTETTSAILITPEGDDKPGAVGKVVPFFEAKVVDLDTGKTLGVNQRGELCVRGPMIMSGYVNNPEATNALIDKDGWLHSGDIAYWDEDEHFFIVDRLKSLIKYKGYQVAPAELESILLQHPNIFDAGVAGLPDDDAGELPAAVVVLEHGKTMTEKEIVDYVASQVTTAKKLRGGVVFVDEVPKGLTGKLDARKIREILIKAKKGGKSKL

| SMILES | composite z-score [1] | composite Z-score [2] | composite z-score [3] | composite z-score [4] | composite z-score [5] | composite z-score [6] | composite z-score [7] | composite z-score [8] | composite z-score [9] | composite z-score [10] | composite z-score [11] | composite z-score [12] | composite z-score [13] | composite z-score [14] | composite z-score [15] | composite z-score [16] | z-score [17] | composite z-score [18] | composite z-score [19] | z-score [20] |
| --- | --- | --- | --- | --- | --- | --- | --- | --- | --- | --- | --- | --- | --- | --- | --- | --- | --- | --- | --- | --- |
| COCCOC(=O)N1C(=O)[C@@]2(c3ccccc31)[C@H](C(=O)N1CCN(c3ncccn3)CC1)[C@H]1C(=O)O[C@H](c3ccccc3)[C@H](c3ccccc3)N1[C@@H]2c1ccc(O)cc1 | 0.303 | -0.197 (inactive) | -0.273 | -0.237 | 0.597 | 1.15 | 0.421 | 1.02 | 0.271 | 1.1 | 1.12 | 0.613 | 0.585 | 0.675 | -0.147 | 0.173 | -0.189 | 0.0567 | 0.875 | -0.378 (inactive) |
| COC(=O)CCCCCCC(=O)Nc1ccc(NC(=O)CCCC[P+](c2ccccc2)(c2ccccc2)c2ccccc2)cc1 | -0.637 | 0.0895 (inactive) | 0.116 | -0.134 | -0.281 | -0.478 | 0.116 | 0.559 | 1.26 | 0.0666 | 0.703 | 0.289 | -0.507 | -0.722 | 1.01 | 0.626 | 0.679 | 1.23 | 0.0334 | 1.3 (inactive) |
| CCOc1cc(C(O)C2C=CC3C(=O)N(c4ccccc4)C(=O)C3N2Nc2ccc(C#N)cc2)ccc1O (stereo not given) | 0.876 | 0.793 (inactive) | 0.0638 | -0.171 | 0.877 | 0.825 | 0.876 | -0.0645 | -0.879 | 1.03 | 1.29 | 0.161 | 0.471 | 0.961 | 0.765 | -0.667 | -0.00105 | 0.113 | 0.961 | -0.519 (inactive) |
| CC(=O)NCCCC[C@@H]1NC(=O)[C@@H]2C[C@H](C(=O)NCCCC[N+](C)(C)C)[C@H](c3ccc(O)cc3)N2C1=O | -0.763 | 0.0463 (inactive) | 0.271 | -0.0467 | 0.514 | 1.18 | -0.111 | 1.29 | 1.35 | 1.16 | 3.1 | -0.882 | -0.218 | 0.764 | 1.48 | 1.73 | -1.12 | 1.49 | -0.23 | -0.174 (inactive) |
| O=C1O[C@H](c2ccccc2)[C@H](c2ccccc2)N2[C@H]1[C@@H](C(=O)O)[C@]1(C(=O)Nc3ccc(C#CC4=CCCCC4)cc31)[C@H]2c1ccc(O)cc1 | 0.562 | 0.235 (inactive) | 0.0445 | -0.105 | 0.627 | 1.51 | 0.384 | 0.712 | 0.285 | 0.997 | 0.687 | 0.394 | 0.0304 | 0.987 | 1.35 | 0.392 | -2.35 | 0.841 | 0.362 | -2.89 (inactive) |
| O=C1O[C@H](c2ccccc2)[C@H](c2ccccc2)N2[C@H]1[C@@H](C(=O)Nc1nc3ccccc3s1)[C@]1(C(=O)Nc3ccc(C#CC4(O)CCCCCC4)cc31)[C@H]2c1ccccc1OCCO | 0.743 | -0.305 (inactive) | 0.0459 | -0.0454 | 0.461 | 1.82 | 0.398 | 1.3 | 0.413 | 1.07 | 1.41 | 1.2 | 0.193 | 0.943 | 1.3 | 0.903 | -2.19 | 1.16 | 0.742 | -0.62 (inactive) |
| O=C1c2ccccc2[C@](Cc2ccccc2I)(C(=O)NCC(F)(F)F)[C@H](c2ccc(CO)cc2)N1C1CCCCC1 | 0.689 | 0.328 (inactive) | -0.0026 | -0.0956 | 0.729 | 2.31 | 0.326 | 1.31 | 0.227 | 1.16 | 1.64 | 1.21 | -0.003 | 0.964 | 0.846 | 0.18 | 2.17 | 0.289 | 0.856 | -1.61 (inactive) |
| CCCCCCc1nc(-c2cc(C)c(OC)c(C)c2)c(C)c2c1[Si](C(C)C)(C(C)C)OC2 | -0.58 | 0.792 (inactive) | -0.165 | -0.209 | -0.146 | 0.0188 | -0.373 | -0.611 | 0.574 | -0.112 | -0.351 | 0.0093 | 0.126 | -0.273 | 0.204 | -0.18 | -0.522 | 0.195 | -0.496 | 0.325 (inactive) |
| CCOC(=O)C1CCCCN1 (stereo not given) | 0.351 | 0.104 (inactive) | 0.77 | 0.435 | 0.175 | 0.437 | 0.471 | 0.983 | 0.47 | 0.562 | 0.313 | 0.859 | -0.0288 | 0.367 | 0.599 | 0.522 | -0.0223 | 0.589 | 0.109 | 0.48 (inactive) |
| CC(C)(C)OC(=O)CC[C@]1(C(=O)NCc2ccccc2)N=C(c2ccc(OCCCO)cc2)O[C@H]1c1ccccc1CN=[N+]=[N-] | 0.75 | -1 (inactive) | 0.526 | -0.127 | 0.68 | 2.45 | 0.583 | 1.3 | -0.0873 | 0.769 | 2 | 1.23 | -0.221 | 0.985 | 1.48 | 1.75 | 2.45 | 1.33 | 0.571 | -2.11 (inactive) |

— PubChem BioAssay
